Test [1] is described as follows: Nuclear factor erythroid 2-related factor 2/antioxidant responsive element (Nrf2/ARE) small molecule agonists: qHTS cell viability counter screen in human keratinocytes (AID 1919968; active = well fitted curve in the direction sought with a large enough effect in the repeat runs; an effect the other way counts as inactive or inconclusive; note: nearly all actives have a fitted effect of over 55% in size). The essentials:
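Measured as CellTiter-Fluor fluorescence, this readout tracks cytotoxicity in the same wells as the ARE-luciferase screen. HaCaT reporter cells (1,500/well) received compounds after a 5 h pre-incubation and were exposed for 23 h.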
For orientation: In qHTS, concentration-response curves come from the screen itself.

A short description of test [2]: Nuclear factor erythroid 2-related factor 2/antioxidant responsive element (Nrf2/ARE) small molecule agonists: luciferase reporter gene qHTS assay in human keratinocytes (AID 1919969). Note: nearly all actives have a fitted effect of over 35% in size. Note: potency is the fitted concentration of half-maximal effect.
For test [3], the target named is Gonadotropin-releasing hormone receptor (Homo sapiens) (UniProt P30968). Nature of the test: Human gonadotropin-releasing hormone receptor (GnRHR) small molecule agonists, calcium flux assay in GnRHR-HEK293 cells (AID 1920063). Note: nearly all actives have a fitted effect of over 35% in size. The gist of the method: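 Fluorescence kinetics (480 nm excitation, 540 nm emission; 3 min, 1 s steps) report calcium mobilisation in human GnRHR-HEK293 cells in agonist mode. Dye incubation: 1 h, 37 C.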
Chain of Gonadotropin-releasing hormone receptor (Homo sapiens) (P30968 whole entry, looked up): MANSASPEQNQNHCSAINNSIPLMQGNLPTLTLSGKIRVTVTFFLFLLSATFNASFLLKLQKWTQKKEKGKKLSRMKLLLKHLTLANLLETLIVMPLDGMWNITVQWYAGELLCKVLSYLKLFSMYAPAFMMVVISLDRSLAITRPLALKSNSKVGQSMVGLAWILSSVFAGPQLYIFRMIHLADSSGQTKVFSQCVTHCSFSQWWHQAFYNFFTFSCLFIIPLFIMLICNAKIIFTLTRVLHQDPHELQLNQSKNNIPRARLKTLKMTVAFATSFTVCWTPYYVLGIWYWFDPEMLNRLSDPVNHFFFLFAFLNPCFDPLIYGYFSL
(A change in cytosolic calcium serves as a functional read-out for many receptors and channels.)

For test [4], the target named is KiSS-1 receptor (Homo sapiens) (UniProt Q969F8). Nature of the test: Human kisspeptin (KISS1R) small molecule agonists, calcium flux assay in KISS1R-HEK293 cells (AID 1920064; active = well fitted curve in the direction sought with a large enough effect in the repeat runs; an effect the other way counts as inactive or inconclusive). The gist of the method: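 Measures KISS1R agonism through calcium-sensitive dye fluorescence in stably transfected HEK293 cells, read for 3 min after pin-tool compound delivery; 15-point titrations in triplicate.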
Chain of KiSS-1 receptor (Homo sapiens) (Q969F8 whole entry, looked up): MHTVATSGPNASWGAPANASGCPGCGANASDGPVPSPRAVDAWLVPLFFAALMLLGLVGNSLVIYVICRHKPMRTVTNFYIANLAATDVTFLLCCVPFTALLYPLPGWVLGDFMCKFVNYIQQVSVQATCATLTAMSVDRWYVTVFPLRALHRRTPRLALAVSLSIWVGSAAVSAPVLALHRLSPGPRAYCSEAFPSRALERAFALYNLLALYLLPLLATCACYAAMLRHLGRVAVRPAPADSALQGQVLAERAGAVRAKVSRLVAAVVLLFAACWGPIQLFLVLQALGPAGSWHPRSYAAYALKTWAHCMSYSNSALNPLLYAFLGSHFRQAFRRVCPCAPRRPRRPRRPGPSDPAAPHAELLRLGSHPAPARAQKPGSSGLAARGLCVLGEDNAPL

Test [5] is described as follows: G protein-coupled receptor (GPCR) small molecule agonists, calcium flux assay: HEK293 wild type cell line counter screen (AID 1920065). The essentials:
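Readout: fluorescence at 480 nm excitation/540 nm emission, sampled at 1 s intervals for 3 min. Cells had been cultured 18 h, then dye-loaded 1 h at 37 C before compound or ATP addition.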

The nature of test [6]: p53 small molecule agonists, cell-based qHTS assay with human liver microsomes: qHTS cell viability counter screen (AID 1963579). Note: nearly all actives have a fitted effect of over 45% in size. The essentials:
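p53RE-bla cells (4,000/well) were pre-incubated 5 h at 37 C, then given compounds in DMSO plus human liver microsomes (0.5 mg/mL final) and NADPH (0.5 mg/mL final) for 16 h at 37 C. Viability was read by CellTiter-Glo luminescence.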

The nature of test [7]: p53 small molecule agonists, cell-based qHTS assay with rat liver microsomes: qHTS cell viability counter screen (AID 1963580). Note: nearly all actives have a fitted effect of over 45% in size. The essentials:
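Viability is assessed in parallel with the p53 reporter read: HCT-116 p53RE-bla cells receive compounds plus rat microsomes and NADPH (0.5 mg/mL final apiece), incubate 16 h at 37 C, and then CellTiter-Glo luminescence is recorded.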

Test [8] is described as follows: p53 small molecule agonists, cell-based qHTS assay: qHTS cell viability counter screen (AID 1963581). Note: nearly all actives have a fitted effect of over 45% in size. The gist of the method:
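In the same plates used for the p53 bla reporter, HCT-116 cells given compounds for 16 h at 37 C received CellTiter-Glo; luminescence was recorded 30 min later at room temperature.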

In test [9] the target is 5-hydroxytryptamine receptor 2A (Homo sapiens) (UniProt P28223). Nature of the test: 5-hydroxytryptamine receptor 2A (HTR2A) small molecule antagonists, cell-based qHTS assay (AID 1963586). Note: nearly all actives have a fitted effect of over 45% in size. The essentials:
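Antagonist-mode intracellular calcium assay: DOI (4 nM) added after 5 min compound pre-incubation at room temperature to dye-loaded HTR2A-CHO cells. Fluorescence followed for 3 min, sampled every second.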

Test [10] shares this target. The experiment in a line: 5-hydroxytryptamine receptor 2A (HTR2A) small molecule agonists, cell-based qHTS assay (AID 1963587). Note: nearly all actives have a fitted effect of over 30% in size. The gist of the method: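 CHO cells stably expressing human HTR2A, plated 18 h, loaded with calcium dye 1 h at 37 C. Agonist mode: compounds added and intracellular calcium fluorescence recorded kinetically for 2 min at 1 sec intervals.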
The target of test [11] is Muscarinic acetylcholine receptor M1 (Homo sapiens) (UniProt P11229). Nature of the test: Cholinergic receptor muscarinic 1 (CHRM1) small molecule antagonists, cell-based qHTS assay (AID 1963588). Note: nearly all actives have a fitted effect of over 40% in size. Note: potency is the fitted concentration of half-maximal effect. The gist of the method: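 CHRM1-CHO calcium-flux assay, antagonist mode. Cells were seeded 18 h, dye-loaded 1 h at 37 C and given compound for 5 min at RT, then acetylcholine was added at 50nM. FDSS fluorescence was read 3 min; 15 concentrations, three runs.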
Chain of Muscarinic acetylcholine receptor M1 (Homo sapiens) (P11229 whole entry, looked up): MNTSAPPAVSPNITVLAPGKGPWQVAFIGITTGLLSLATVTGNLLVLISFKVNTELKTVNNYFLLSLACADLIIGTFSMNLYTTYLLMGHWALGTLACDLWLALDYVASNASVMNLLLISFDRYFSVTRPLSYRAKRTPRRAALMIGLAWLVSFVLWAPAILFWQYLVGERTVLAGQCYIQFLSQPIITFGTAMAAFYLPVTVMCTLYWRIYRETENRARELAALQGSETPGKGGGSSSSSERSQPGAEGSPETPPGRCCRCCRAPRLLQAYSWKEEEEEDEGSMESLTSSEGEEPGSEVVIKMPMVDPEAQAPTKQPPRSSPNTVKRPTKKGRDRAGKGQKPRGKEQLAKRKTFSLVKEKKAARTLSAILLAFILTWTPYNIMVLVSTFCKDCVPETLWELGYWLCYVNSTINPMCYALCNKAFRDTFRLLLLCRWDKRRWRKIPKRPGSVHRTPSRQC

The nature of test [12]: cAMP Responsive Elements (CRE) small molecule agonists, cell-based qHTS assay (AID 1963590). The essentials: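 Cell line: CRE-bla HEK 293T; medium DMEM/10% dialyzed FBS/0.1 mM NEAA/1 mM pyruvate/25 mM HEPES; 3 h compound exposure; beta-lactamase FRET readout after 2 h substrate loading at RT.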
Test [13] concerns the target Beta-2 adrenergic receptor (Homo sapiens) (UniProt P07550). The experiment in a line: Adrenergic beta2 receptor (ADRB2) small molecule antagonists, cell-based qHTS assay (AID 1963592). Note: series mostly up to about 92 µM; nearly all actives have a fitted effect of over 50% in size. The gist of the method: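 Cells (CHO, stable ADRB2 overexpression) incubated 18-20hr at 37C; compounds added from DMSO; agonist mix (1nM isoproterenol, 100uM IBMX, 25uM Ro-20-1724) added; 0.5hr RT; d2-cAMP and anti-cAMP-cryptate added; 1hr RT; 665/615 nm read.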

For test [14] the target is unchanged. Nature of the test: Adrenergic beta2 receptor (ADRB2) small molecule agonists, cell-based qHTS assay (AID 1963593).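 Note: CHO cells stably overexpressing human ADRB2.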 The essentials:
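CHO cells stably over-expressing ADRB2 were plated overnight at 37C, then dosed with compounds plus a stimulation mix containing 100uM IBMX and 25uM Ro-20-1724 for 0.5hr at room temperature. cAMP was measured by HTRF competition, 1hr.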

Test [15] has as its target D(2) dopamine receptor (Homo sapiens) (UniProt P14416). Nature of the test: Dopamine D2 receptor (DRD2) small molecule agonists, cell-based qHTS assay (AID 1963594). Note: nearly all actives have a fitted effect of over 35% in size. The essentials: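 HEK293 cells stably expressing human DRD2, pre-treated with PDE inhibitor Ro20-1724 (0.1 mM final) and compound 10 min at room temperature, then stimulated with NKH477 (200nM […]) for 30 min. cAMP read by HTRF (665/620 nm).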

The target is the same in test [16]. Nature of the test: Dopamine D2 receptor (DRD2) small molecule antagonists, cell-based qHTS assay (AID 1963595; active = well fitted inhibition curve with a large enough effect in the signal ratio in the repeat runs, with a control signal flat; the % refers to the signal ratio). The gist of the method:
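Antagonist mode in DRD2-HEK293 cells: after compound addition with 0.1 mM Ro20-1724, cells received quinpirole (12 nM) and NKH477 (200 nM) for 30 min at room temperature; HTRF cAMP read after 1 h detection.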

Test [17] can be described thus: cAMP Responsive Elements (CRE) small molecule antagonists, cell-based qHTS assay (AID 1963591; active = well fitted inhibition curve with a large enough effect in the signal ratio in the repeat runs, not every such curve was filed as active; the % refers to the signal ratio). The essentials: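 Inhibition of NKH477-driven (0.25 uM final) CRE-beta-lactamase signal in HEK293T cells, 3 h compound exposure at 37 °C, detected by FRET substrate fluorescence.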
The target in test [18] is Muscarinic acetylcholine receptor M1 (Homo sapiens) (UniProt P11229). The experiment in a line: Cholinergic receptor muscarinic 1 (CHRM1) small molecule agonists, cell-based qHTS assay (AID 1963589). Note: nearly all actives have a fitted effect of over 35% in size. The gist of the method:
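Each compound was tested at 15 concentrations across three independent runs on dye-loaded CHO cells stably expressing human CHRM1, reading intracellular calcium fluorescence kinetically at 1 sec intervals.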

Drawing on PubChem BioAssay (Tox21), this text covers Potency for eight molecules.

Molecules are shown by their SMILES. Inconclusive results are not listed. Calls of active or inactive are those of the source. Unless noted, calls come from the whole dose curve.

Chain of Beta-2 adrenergic receptor (Homo sapiens) (P07550 whole entry, looked up): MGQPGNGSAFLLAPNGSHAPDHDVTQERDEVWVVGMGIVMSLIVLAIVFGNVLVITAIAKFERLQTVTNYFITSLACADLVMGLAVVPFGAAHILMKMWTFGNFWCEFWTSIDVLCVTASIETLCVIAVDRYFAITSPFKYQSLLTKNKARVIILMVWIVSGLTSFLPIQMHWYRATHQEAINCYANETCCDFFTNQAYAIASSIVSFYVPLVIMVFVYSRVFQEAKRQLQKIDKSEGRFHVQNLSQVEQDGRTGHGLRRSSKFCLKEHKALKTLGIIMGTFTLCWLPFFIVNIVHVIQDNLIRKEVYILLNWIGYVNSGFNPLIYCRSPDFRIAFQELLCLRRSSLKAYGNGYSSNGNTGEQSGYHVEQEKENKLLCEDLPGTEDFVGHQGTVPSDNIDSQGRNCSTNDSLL
Chain of 5-hydroxytryptamine receptor 2A (Homo sapiens) (P28223 whole entry, looked up): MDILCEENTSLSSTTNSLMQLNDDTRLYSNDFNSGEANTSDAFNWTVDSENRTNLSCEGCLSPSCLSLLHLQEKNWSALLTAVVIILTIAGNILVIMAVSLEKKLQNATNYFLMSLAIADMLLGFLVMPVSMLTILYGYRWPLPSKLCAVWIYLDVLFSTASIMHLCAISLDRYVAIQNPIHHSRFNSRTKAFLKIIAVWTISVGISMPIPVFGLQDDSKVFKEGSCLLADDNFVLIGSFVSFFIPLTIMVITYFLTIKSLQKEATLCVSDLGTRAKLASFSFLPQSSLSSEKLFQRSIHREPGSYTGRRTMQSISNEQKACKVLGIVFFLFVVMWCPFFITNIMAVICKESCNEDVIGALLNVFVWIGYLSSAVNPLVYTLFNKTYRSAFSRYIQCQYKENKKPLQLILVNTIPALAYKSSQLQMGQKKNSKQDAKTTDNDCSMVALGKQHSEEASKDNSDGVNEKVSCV
Chain of D(2) dopamine receptor (Homo sapiens) (P14416 whole entry, looked up): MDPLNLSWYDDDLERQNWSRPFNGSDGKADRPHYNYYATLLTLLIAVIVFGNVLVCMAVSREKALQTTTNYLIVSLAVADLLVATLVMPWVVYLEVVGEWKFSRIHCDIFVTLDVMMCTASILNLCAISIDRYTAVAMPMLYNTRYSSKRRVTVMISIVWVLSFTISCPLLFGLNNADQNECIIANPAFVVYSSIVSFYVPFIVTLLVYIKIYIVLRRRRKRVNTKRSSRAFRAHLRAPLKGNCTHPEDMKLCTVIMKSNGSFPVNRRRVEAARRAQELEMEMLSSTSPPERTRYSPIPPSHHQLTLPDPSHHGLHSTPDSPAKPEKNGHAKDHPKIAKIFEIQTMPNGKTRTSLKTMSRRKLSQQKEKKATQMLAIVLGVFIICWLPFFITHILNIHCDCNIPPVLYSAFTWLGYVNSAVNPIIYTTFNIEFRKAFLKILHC

Turning to `CCC(C)(C)c1cc(-n2nc3ccccc3n2)c(O)c(C(C)(C)CC)c1`, the Potency result in test [1], in [2], in test [3], in test [4], in [5] and in [6] was “inactive” in each case. The Potency result in [7], in test [8], in test [9], in [10], in test [12] and in test [13] was “inactive” in each case. For the same molecule, the Potency entry in test [14], in test [15] and in test [16] was “inactive” in each case. Besides, the Potency in [11] is 0.0956 µM (active).
Consider `C[C@H](N)C(=O)c1ccccc1`, for which the Potency result in test [1], in [2], in [3], in test [4], in test [5] and in test [6] was “inactive” each time. Besides, the Potency result in test [7], in test [8], in test [9], in [10], in test [11] and in [12] was “inactive” in each case. Besides, the Potency result in test [17], in test [13] and in test [16] was “inactive” throughout.
As to `[O-][Cl+3]([O-])([O-])O`, the Potency result in [1], in [2], in test [3], in test [4], in test [5] and in test [6] was “inactive” each time. In addition, the Potency result in test [7], in [8], in test [9], in test [10], in [11] and in [18] was “inactive” in each case. Besides, the Potency entry in test [12], in test [17], in test [14], in test [15] and in test [16] was “inactive” throughout.
Take `O=C(CBr)c1ccccc1`: the Potency result in test [1], in [3], in test [4], in [5], in [6] and in [7] was “inactive” in each case. The Potency result in test [8], in [9], in test [10], in test [11], in test [18] and in [17] was “inactive” in each case. Moreover, the Potency result in test [13], in test [15] and in [16] was “inactive” throughout. The Potency in test [2] was 69 µM (active).
For `CC1(C)COP(Oc2ccccc2)OC1`, the Potency entry in test [1], in test [2], in test [3], in test [4], in test [5] and in test [6] was “inactive” throughout. The Potency entry in test [7], in test [8], in [9], in test [10], in test [11] and in test [18] was “inactive” each time. The Potency entry in test [12], in [13], in test [15] and in test [16] was “inactive” throughout.
For `O=S(=O)(O)F`, the Potency result in test [1], in [2], in test [3], in [4], in test [5] and in test [6] was “inactive” each time. Moreover, the Potency entry in [7], in test [8], in test [9], in test [10], in [11] and in test [18] was “inactive” throughout. For the same molecule, the Potency result in [12], in test [17], in test [13], in test [15] and in test [16] was “inactive” each time.
As to `O=C1OC(=O)C2C1C1(Cl)C(Cl)=C(Cl)C2(Cl)C1(Cl)Cl` (stereo not drawn), the Potency result in test [1], in test [2], in test [3], in test [4], in test [5] and in test [6] was “inactive” throughout. For the same molecule, the Potency result in test [7], in test [8], in test [9], in [10], in test [11] and in test [18] was “inactive” throughout. In addition, the Potency entry in test [12], in test [13], in [15] and in [16] was “inactive” throughout.
Regarding `O=C1CN=C(c2ccccc2)c2cc(Cl)ccc2N1CC1CC1`, the Potency entry in test [1], in [2], in [3], in [4], in [5] and in test [6] was “inactive” each time. Also, the Potency entry in test [7], in test [8], in [9], in [10], in [11] and in test [18] was “inactive” in each case. Also, the Potency entry in test [12], in test [15] and in test [16] was “inactive” in each case.
